Bioassay records: PubChem BioAssay, University of Kansas High Throughput Screening Laboratory
mHTT CaM bind – mHTT-calmodulin interaction abrogation; AlphaScreen His-mHTT/GST-CaM binding, luminescence; inhibition, % at 15 µM; 190,000 compounds, 3.6% hits;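 note: 0% = both proteins with DMSO and 100% = one protein alone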
Pf apPOL block – Pf-apPOL DNA polymerase inhibition. Recombinant Pf-apPOL, molecular beacon fluorescence, 1.5 h. inhibition, % at 10 µM. 210,000 compounds, 0.25% hits. AID 1794808
An asterisk follows results filed as active; nt = no result shown. The list is not random: actives were taken first. Their share in the collection is about 3.6%. Cut-off read from the data, not from the text of the source: active = inhibition above about 50%; inactive = the rest.

SMILES	mHTT CaM bind	Pf apPOL block
COc1ccc(C(Nc2cc(C)ccn2)c2ccc3ccc(C)nc3c2O)cc1OC (stereo not drawn)	96*	-55
Cc1cc(Br)c(S(=O)(=O)N2CCN(c3ccccc3)CC2)cc1C	-2	-8
CCOC(=O)C(=O)Nc1c(C(=O)Nc2cccc(Cl)c2)oc2ccccc12	-8	1
CSc1ccccc1NC(=O)c1noc2c1CCCC2	-39	-2
N#C/C(=C\c1ccccc1/C=C(\C#N)c1ccc2c(c1)OCO2)c1ccc2c(c1)OCO2	73*	nt
Cc1ccc(NC(=O)N2CCn3cccc3C2Cc2ccccc2)cc1F (stereo not drawn)	4	3
Cc1[nH]nc(-c2ccc(O)c(O)c2O)c1-c1ccccc1	91*	0
COc1ccc(/C=C2\SC(=O)N(CNc3ccccc3Br)C2=O)cc1	24	-2
CN(C)c1ccc(NC(=O)c2cc3ccccc3o2)cc1	60*	-4
CC(C)Oc1ccc(C(O)=C2C(=O)C(=O)N(CCN(C)C)C2c2ccc3c(c2)OCO3)cc1 (stereo not drawn)	3	-5
O=C(Sc1n[nH]c(=O)[nH]c1=O)c1cccc(Br)c1	4	-5
CCOC1=NN(c2ccc([N+](=O)[O-])cc2)C(=O)/C1=C/c1ccc(Cl)cc1	34	-2
CC1(C)CC(=O)C2=C(C1)OC(N)=C(C#N)C2C1CCCCC1 (stereo not drawn)	-2	4
O=C(NCC1(O)CCc2ccccc21)c1ccsc1 (stereo not drawn)	-13	-4
O=C(Cc1csc(NC(=O)c2cnccn2)n1)Nc1ccc(-n2cccn2)cc1	97*	-6
COc1cccc(NC2=C(N(C)C)C(=O)c3ccccc3C2=O)c1	58*	1
O=C(Nc1ccc(-c2nc3ccccc3s2)cc1)c1ccccc1F	5	2
CCOc1ccc2nc(C(=O)NC3CCCC3)cn2n1	-4	-1
CCCNC(=O)N1CCc2c(c(-c3nc(C)no3)nn2C)C1	-2	-4
COc1cc(-c2c(C#N)c(N)nc3sc(C(N)=O)c(N)c23)cc(OC)c1OC	65*	-5
COc1ccc(-c2nn(-c3ccccc3)cc2C2SCC(=O)N2Cc2ccccc2)cc1 (stereo not drawn)	87*	-5
CN(C)c1ccc(C2(c3ccc(N(C)C)cc3)OC(=O)c3ccccc32)cc1	86*	1
CN1C(=O)C2CCCCN2c2ccc(C(=O)N3CCN(c4ccc(Cl)cc4)CC3)cc21 (stereo not drawn)	68*	1
CCc1ccccc1NC(=O)N1CCc2cn(CCOC)c3cccc(c23)C1	14	-4
O=C1C(=O)N(Cc2cccc(Cl)c2)c2ccccc21	93*	-6
SMILES	mHTT CaM bind	Pf apPOL block
Cc1ccc(-n2nc3c(c2NC(=O)c2ccc(Br)o2)CSC3)cc1	47	-6
Cc1c(C(=O)NCc2ccccn2)nnn1-c1ccccc1	-8	-3
N#CC(=Cc1[nH]c2ccccc2c1O)C(N)=NCCc1ccccc1	19	-6
CCOc1ccccc1N1CCN(C(=O)Cc2ccccc2)C(C)C1=O (stereo not drawn)	6	-5
COc1cc(C2N(c3ccc(Cl)c(Cl)c3)C(=O)C3CCCN32)cc(OC)c1OC (stereo not drawn)	100*	-6
O=[N+]([O-])c1ccc(NN=Cc2ccccc2)c([N+](=O)[O-])c1	nt	-5
O=C(c1ccccc1)N1CCC(CCNS(=O)(=O)c2ccc3c(c2)CCCC3)CC1	60*	4
Cc1ccc(O)c2nc(/C=C/c3ccccc3N)ccc12	53*	0
Cc1ccc(C(=O)N2CCN(c3nc(CN4CCOCC4)cs3)CC2)s1	8	-2
Cc1ccc(NCC(O)Cn2c(C)c(C)c3ccccc32)cc1 (stereo not drawn)	45	0
CCOc1ccc(C(=O)N2CCc3c(c(-c4nc(C)no4)nn3C)C2)cc1	1	1
Cc1ccc(-n2cc(-c3ccc4c(c3)OCO4)[nH]c2=O)cc1Cl	86*	-8
COc1ccc(CN2COc3ccc4c(=O)c(-c5ccccc5)c(C)oc4c3C2)cc1	12	-9
Oc1cccc(Nc2nc(-c3ccc(Cl)cc3)cs2)c1	97*	-5
COc1cc(/C=C/C(=O)NCCSc2c(C)[nH]c3ccccc23)cc(OC)c1OC	48	-3
CSc1nnc2c(n1)OC(c1cc3c(cc1[N+](=O)[O-])OCO3)N(C(C)=O)c1ccccc1-2 (stereo not drawn)	10	1
c1ccc(CSc2nnc3ccc(-c4ccccn4)nn23)nc1	-7	-1
c1ccc(Cc2c[nH]c3ccccc23)cc1	61*	-1
Cc1c(C(=O)N2CCc3nc(NC(=O)C4CCCO4)sc3C2)cnn1-c1ccccc1 (stereo not drawn)	4	-9
CN1C2=NCCN2C(=O)c2cc(Cl)ccc21	nt	-5
Cc1cccc(CNC(=O)c2nn(C)c3c2CN(C(=O)Cc2cccs2)CC3)c1	69*	-10
CN(C)S(=O)(=O)c1ccc(C(=O)Nc2ccc([N+](=O)[O-])cc2)cc1	-10	2
Cn1nc(COCc2ccc(Cl)cc2)c2c1CCN(C(=O)Nc1ccccc1)C2	44	-1
CCCC(=O)NC(c1ccc(C)cc1)c1ccc2cccnc2c1O (stereo not drawn)	100*	9
CCOc1ccc(C(=O)Nc2c3c(nn2-c2ccc(Cl)cc2)CS(=O)(=O)C3)cc1	-2	-2
SMILES	mHTT CaM bind	Pf apPOL block
Cc1cc(NC(=O)c2cnc(-c3ccccc3)nc2-c2ccncc2)ccc1F	-3	-4
Oc1ccc(O)c2c1C1c3ccccc3C2c2ccccc21	28	2
COc1cc(OC)c(CNC2CCCC2)cc1Br	-3	2
CCc1ccc(N=c2oc3c(C)ncc(CO)c3cc2C(=O)Nc2ccc(C)cc2)cc1	5	4
CC(C)Oc1ccc(-c2nc3s/c(=C\c4ccc(F)cc4)c(=O)n3n2)cc1	-1	3
Cc1ccnc(N2CCCC(C(=O)NCc3ccc(C)o3)C2)n1 (stereo not drawn)	-6	-3
CC1(C)Cc2c(sc3nc(NN)nc(NN)c23)CO1	100*	-2
COC(=O)c1ccc(Oc2coc3c4c(ccc3c2=O)OCN(Cc2ccc(OC)cc2)C4)cc1	19	-18
CCOC(=O)C1CCN(c2nc(-c3cccc(C)c3)nnc2C)CC1	58*	-1
O=C1OCCN1C(=O)[C@H]1[C@H](c2ccc(Cl)cc2)C(c2ccc(F)cc2)=NN1c1ccc(Br)cc1	79*	-7
O=C1OC(c2ccccc2Cl)=N/C1=C\c1ccc(Cl)cc1	3	-7
O=C(O)c1ccc(-c2ccc(/C=C3/NC(=O)N(Cc4ccc(Br)cc4)C3=O)o2)cc1	-5	-2
O=C(c1nn2c(c1Cl)NC(c1ccccc1)CC2C(F)(F)F)N1CCc2ccccc2C1 (stereo not drawn)	72*	-3
OC(COc1ccc(F)cc1)CN1CCN(c2cccc(Cl)c2)CC1 (stereo not drawn)	81*	-2
O=C(Cn1ccc2ccccc21)N1CCN(c2ccccc2O)CC1	23	5
Cc1c(C(=O)N2CCC(c3nnc(C(C)C)o3)CC2)cnn1-c1ccccc1	-1	0
CCc1ccc(NC(=O)N2CCC(n3c(-c4ccco4)nc4cccnc43)C2)cc1 (stereo not drawn)	51*	0
Cc1ccc(C2Nc3ccc4ncccc4c3C3=C2C(=O)CCC3)cc1 (stereo not drawn)	1	-7
CCCC(=O)N1CCc2c(c(C(=O)NCc3ccccc3)nn2C)C1	0	-9
Cc1cc2nn(-c3ccccc3)nc2cc1N	30	-2
O=C1NN(c2ccc(Cl)c(Cl)c2)C(=O)/C1=C/c1ccc(-c2cccc(C(=O)O)c2)o1	17	-4
